Results filed as inconclusive are left out. Active and inactive are the calls of the source. Calls follow the shape of the dose curve; as a rule, active = well fitted curve in the direction sought with a large enough effect; inconclusive = small, poorly fitted or top-dose-only effect, or another doubt; inactive = no such curve, though single readings can be large; an effect the other way counts as inactive or inconclusive.
Columns and labels:
[1] = qHTS of pediatric cancer cell lines to identify multiple opportunities for drug repurposing: Primary screen for MG 63 (6-TG R) cells (AID 1347105); conditions: MG 63 (6-TG R) viability, CellTiter-Glo, 48 h; series mostly up to 46 µM; also: nearly all actives have a fitted effect of over 50% in size
Method in brief: (§1)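 Primary screen of approved and investigational compounds on cells in growth media at 37 degrees C, 5% CO2. MIPE set at 11-point and NPC set at 8-point dilutions; viability scored by ATP-based luminescence at 48 hours.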

[2] = qHTS of pediatric cancer cell lines to identify multiple opportunities for drug repurposing: Primary screen for control Hh wild type fibroblast cells (AID 1347106); conditions: Hh wild-type fibroblast viability, CellTiter-Glo luminescence, 48 h; series mostly up to 46 µM; also: nearly all actives have a fitted effect of over 55% in size
Method in brief: (§2)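 Cells (500-1,000/well) in growth media were settled 5 h at 37 degrees C, then given compounds for 48 h. Viability was read as CellTiter-Glo luminescence. Primary runs used MIPE at 11 points (0.78 nM-46 µM) and NPC at 8 points (0.59 nM-46 µM); follow-ups used 11 points.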

[3] = qHTS of pediatric cancer cell lines to identify multiple opportunities for drug repurposing: Primary screen for Rh30 cells (AID 1347107); conditions: Rh30 rhabdomyosarcoma viability, CellTiter-Glo luminescence, 48 h; series mostly up to 46 µM; also: nearly all actives have a fitted effect of over 75% in size
Method in brief: as §2

[4] = qHTS of pediatric cancer cell lines to identify multiple opportunities for drug repurposing: Primary screen for Rh41 cells (AID 1347108); conditions: Rh41 rhabdomyosarcoma viability, CellTiter-Glo luminescence, 48 h; series mostly up to 46 µM; also: nearly all actives have a fitted effect of over 70% in size
Method in brief: as §1

[5] = qHTS of pediatric cancer cell lines to identify multiple opportunities for drug repurposing: Confirmatory screen for NB1643 cells (AID 1347109); conditions: NB1643 neuroblastoma cell viability; series mostly up to 45.9 µM; also: nearly all actives have a fitted effect of over 45% in size
Method in brief: as §2

[6] = qHTS of pediatric cancer cell lines to identify multiple opportunities for drug repurposing: Confirmatory screen for A673 cells (AID 1347110); conditions: A673 Ewing sarcoma cell viability; series mostly up to 45.9 µM;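 also: cells exposed to compound for 48 h before the viability read; nearly all actives have a fitted effect of over 65% in size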
Method in brief: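 A673 cells seeded at 500-1,000 cells/well, rested 5 h, then dosed; primary MIPE 11-point (0.78 nM to 46 µM), NPC (0.59 nM to 46 µM); confirmatory 11-point. CellTiter-Glo luminescence after 48 h.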

[7] = qHTS of pediatric cancer cell lines to identify multiple opportunities for drug repurposing: Confirmatory screen for SK-N-MC cells (AID 1347111); conditions: SK-N-MC cell viability; series mostly up to 45.9 µM;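 also: cells exposed to compound for 48 h before the readout; nearly all actives have a fitted effect of over 70% in size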
Method in brief: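 Metabolically active cells were quantified by ATP-dependent luminescence (CellTiter-Glo, 15 min at room temperature) following 48 h treatment. Cells had been plated at 500-1,000 per well and settled for 5 h beforehand.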

[8] = qHTS of pediatric cancer cell lines to identify multiple opportunities for drug repurposing: Confirmatory screen for BT-12 cells (AID 1347112); conditions: BT-12 rhabdoid tumor cells, viability; series mostly up to 45.9 µM; also: nearly all actives have a fitted effect of over 55% in size
Method in brief: as §2

[9] = qHTS of pediatric cancer cell lines to identify multiple opportunities for drug repurposing: Confirmatory screen for LAN-5 cells (AID 1347113); conditions: LAN-5 neuroblastoma cell viability; series mostly up to 45.9 µM; also: nearly all actives have a fitted effect of over 65% in size
Method in brief: as §2

[10] = qHTS of pediatric cancer cell lines to identify multiple opportunities for drug repurposing: Confirmatory screen for DAOY cells (AID 1347114); conditions: DAOY medulloblastoma cells viability, cytotoxicity qHTS; series mostly up to 45.9 µM; also: nearly all actives have a fitted effect of over 65% in size
Method in brief: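 Viability measured as metabolically active cells via CellTiter-Glo luminescence following 48 hours of compound exposure, 11-point dilutions in confirmatory testing. 500-1,000 cells/well plated 5 hours before dosing; controls were DMSO and 2.3 µM bortezomib.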

Measured: Potency
Potency is read from the fitted curve at half-maximal effect.

CC1COC2(CCN(c3nc(=O)c4cc(C(F)(F)F)cc([N+](=O)[O-])c4s3)CC2)O1 (stereo not given)
inactive: [1] | [2] | [3] | [4]

COc1cc(C(=O)NS(=O)(=O)c2ccccc2C)ccc1Cc1cn(C)c2ccc(NC(=O)OC3CCCC3)cc12
inactive: [2]
active: [1] 29600 nM

CN1CCN(c2ccc3nc(-c4c(N)c5c(F)cccc5[nH]c4=O)[nH]c3c2)CC1
inactive: [1] | [2]

COc1ccc2c(OCc3nnc4ccc(-c5ccccc5)nn34)ccnc2c1
inactive: [1] | [2] | [3]

C[C@]1(CO)CN(c2cc(C(=O)Nc3ccc4c(c3)-c3c(c(C(N)=O)nn3-c3ccc(F)cc3)CC4)c(Cl)cn2)C[C@@]1(C)CO
active: [1] 9350 nM

CCCCN1CCC(CNC(=O)c2c3n(c4ccccc24)CCCO3)CC1
inactive: [3]
active: [1] 935 nM | [2] 1180 nM

OCc1ccc(-c2ccc(-c3ccc(CO)s3)o2)s1
inactive: [2]
active: [1] 11800 nM | [3] 16600 nM | [4] 7430 nM

C[C@]12CC[C@H](O)CC1=CCC1C2CC[C@]2(C)C(n3cnc4ccccc43)=CCC12 (stereo not given in full)
inactive: [1] | [2] | [3]

COC(=O)[C@]12CCC(C)(C)C[C@@H]1[C@@H]1C(=O)C=C3[C@@]4(C)C=C(C#N)C(=O)C(C)(C)[C@@H]4CC[C@@]3(C)[C@]1(C)CC2
active: [1] 743 nM | [2] 5900 nM | [3] 1480 nM | [4] 1180 nM | [5] 3290 nM | [6] 1650 nM | [7] 3690 nM | [8] 7370 nM | [9] 2610 nM | [10] 2330 nM

CC(C)C[C@H](NC(=O)CNC(=O)c1cc(Cl)ccc1Cl)B(O)O
active: [1] 235 nM | [2] 1050 nM | [3] 1870 nM | [4] 469 nM | [6] 465 nM | [8] 465 nM | [10] 185 nM
inactive: [7]

C[C@@]12O[C@@H](C[C@]1(O)CO)n1c3ccccc3c3c4c(c5c6ccccc6n2c5c31)CNC4=O
active: [1] 4690 nM | [2] 23500 nM | [4] 7430 nM | [5] 1850 nM | [6] 1040 nM | [7] 261 nM | [8] 14700 nM | [9] 5220 nM | [10] 9270 nM
inactive: [3]

Cc1ccc(S(=O)(=O)Nc2cc(Cl)ccc2C(=O)Nc2nc(-c3ccccc3)cs2)cc1
active: [1] 9350 nM | [4] 18700 nM
inactive: [2] | [3]

NC(=O)Nc1cc(-c2cccc(F)c2)sc1C(=O)N[C@H]1CCCNC1
active: [1] 7430 nM | [3] 833 nM | [4] 1870 nM | [5] 928 nM | [6] 1850 nM | [7] 414 nM | [9] 827 nM | [10] 2330 nM
inactive: [2] | [8]

CC1=C(CO)C(=O)O[C@@H]([C@@H](C)[C@H]2CC[C@H]3[C@@H]4C[C@H]5O[C@]56[C@@H](O)C=CC(=O)[C@]6(C)[C@@H]4CC[C@]23C)C1
active: [1] 743 nM | [3] 2350 nM | [4] 1180 nM | [6] 18500 nM | [8] 10400 nM
inactive: [2] | [7] | [10]

O=C(O)Cn1nnc(-c2cc(N3CCC(Oc4cc(F)ccc4Br)CC3)no2)n1
inactive: [1] | [2] | [3] | [4]

O=C(Nc1cn[nH]c1-c1nc2ccc(CN3CCOCC3)cc2[nH]1)NC1CC1
active: [1] 7430 nM | [2] 10500 nM | [4] 4690 nM | [7] 1650 nM
inactive: [3] | [6] | [8] | [9] | [10]

Nc1ccccc1NC(=O)c1ccc(CNC(=O)OCc2cccnc2)cc1
active: [1] 4690 nM | [2] 20900 nM | [3] 18700 nM | [4] 3720 nM | [5] 2140 nM | [6] 13500 nM | [7] 302 nM | [9] 2690 nM | [10] 1910 nM

CN1c2cc(O)c(N=NC(N)=O)cc2CC1S(=O)(=O)O (stereo not given)
inactive: [1] | [2] | [3] | [4]

O=c1[nH]c(=O)n(C2CCCO2)cc1F (stereo not given)
inactive: [1] | [2] | [3] | [4]

CC(=O)SC[C@@H](C)C(=O)N1CCC[C@H]1C(=O)N[C@@H](Cc1ccccc1)C(=O)O
inactive: [1] | [2] | [3] | [4]

Cc1coc2c1C(=O)C(=O)c1c-2ccc2c1CCCC2(C)C
inactive: [1] | [2] | [3] | [4]
